PubChem BioAssay (EPA / NIEHS)
Inconclusive results are not listed. The source made the active and inactive calls. The calls were made as follows, unless noted: active = hit-call score of the fitted dose curve at least 0.9, where 1 is the maximum; inactive = score below 0.9.

Experiments:
[1] = APR_HepG2_CellCycleArrest_1hr: Apredica 1-hour HepG2 Assay for Cell Cycle Arrest (AID 2282666); settings: high-content imaging, actives raise or lower the signal
Summary of the method: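 Cell cycle arrest scored from nuclear DNA content (Hoechst 33342) using high-content imaging of fixed HepG2 cells after 1 h treatment across 0.39–200 uM, in duplicate. Gain or loss fitted relative to 0.5% DMSO.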

[2] = ACEA_ER_80hr: ACEA Biosciences xCELLigence Real-Time Cell Analysis on Estrogen Receptor Agonism for Proliferation (AID 2282667; active = hit-call score of the fitted dose curve at least 0.9, where 1 is the maximum); settings: T47D proliferation, impedance (xCELLigence), 80 h
Summary of the method: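 Real-time electrical impedance tracked growth of the human breast line T47D, with the 80 h post-dosing value used. Dosing spanned eight 1:4 steps down from a 100 uM final top concentration, run in duplicate.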

[3] = APR_HepG2_CellLoss_1hr: Apredica 1-hour HepG2 Assay for Cell Loss (AID 2282668); settings: high-content imaging;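 also: curves fitted both ways against DMSO so gain or loss of cells counts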
Summary of the method: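 Cell number comes from high-content imaging of Hoechst-labelled nuclei in fixed HepG2 cells. Cells were exposed for 1 h to ten concentrations from 0.39 to 200 uM in 0.5% DMSO. Gain or loss was fitted against DMSO controls.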

[4] = APR_HepG2_NuclearSize_1hr: Apredica 1-hour HepG2 Assay for Nuclear Size (AID 2282670); settings: high-content imaging, actives raise or lower the signal
Summary of the method: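 Nuclear size measured by high-content imaging of Hoechst 33342 nuclear stain after formaldehyde fixation; human HepG2 line exposed 1 hr to compounds at 0.39–200 uM in 0.5% DMSO, with bidirectional curve fitting relative to DMSO.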

[5] = APR_HepG2_p53Act_1hr: Apredica 1-hour HepG2 Assay for p53 Activation (AID 2282671); settings: high-content imaging, actives raise or lower the signal
Summary of the method: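 After 1 h exposure (0.39–200 uM, 0.5% DMSO final, duplicates), fixed HepG2 cells were labelled with anti-p53 antibody plus Hoechst nuclear stain. Fluorescence quantified by automated 20x imaging; changes fitted in both directions against DMSO.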

[6] = APR_HepG2_P-H2AX_1hr: Apredica 1-hour HepG2 Assay for H2AX Phosphorylation (AID 2282673); settings: high-content imaging, actives raise or lower the signal
Summary of the method: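 Phospho-H2A.x immunofluorescence (1:200, FITC secondary) plus Hoechst nuclear stain, quantified by high-content imaging in HepG2 after 1 hr compound exposure. Ten concentrations, 0.39 to 200 uM, in duplicate with 0.5% DMSO; fit both directions against DMSO.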

[7] = APR_HepG2_MitoMass_1hr: Apredica 1-hour HepG2 Assay for Mitochondrial Mass (AID 2282674); settings: high-content imaging, actives raise or lower the signal
Summary of the method: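 Mitochondrial mass is taken from MitoTracker Red CMXRos (250 nM, 30 min, pre-fixation) fluorescence imaged at 20x in HepG2 cells. Exposure lasted 1 hr across ten concentrations, 0.39 to 200 uM, 0.5% DMSO; DMSO baseline, bidirectional fitting.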

[8] = APR_HepG2_MitoMembPot_1hr: Apredica 1-hour HepG2 Assay for Mitochondrial Membrane Potential (AID 2282675); settings: imaging, actives raise or lower the signal
Summary of the method: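 Mitochondrial membrane potential read as MitoTracker Red CMXRos intensity by automated imaging of fixed HepG2 cells. Dye at 250 nM for 30 min pre-fixation; compounds 0.39 to 200 uM for 1 hour, duplicate wells, 0.5% DMSO.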

[9] = APR_HepG2_CellCycleArrest_24hr: Apredica 24-hour HepG2 Assay for Cell Cycle Arrest (AID 2282905); settings: imaging, actives raise or lower the signal;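 also: cell cycle arrest scored as ratio of 2N to 4N nuclear DNA content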
Summary of the method: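 Readout: Hoechst 33342 nuclear DNA content by high-content fluorescent imaging, six images/well, 20x. Human HepG2 liver cells, 24 hr compound exposure, 0.39–200 uM, final DMSO 0.5% v/v. Gain or loss fitted relative to DMSO baseline.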

[10] = APR_HepG2_NuclearSize_24hr: Apredica 24-hour HepG2 Assay for Nuclear Size (AID 2282907); settings: high-content imaging, actives raise or lower the signal
Summary of the method: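 Read-out: nuclear diameter from Hoechst 33342 (2 ug/mL) imaging of fixed HepG2 cells, 20x, six fields/well. Compounds ran at 0.39–200 uM for 24 hr, 0.5% DMSO final. Gain or loss was fitted bidirectionally relative to the DMSO baseline.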

[11] = APR_HepG2_CellLoss_24hr: Apredica 24-hour HepG2 Assay for Cell Loss (AID 2282908); settings: high-content imaging;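 as to AC50: fit in both directions so a hit may be cell loss or gain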
Summary of the method: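 Read-out: Hoechst 33342-stained nuclei counted by automated fluorescence imaging after formaldehyde fixation and Triton permeabilization. Ten concentrations, 0.39 to 200 uM, duplicate wells, 0.5% DMSO final. Gain or loss of signal fitted relative to DMSO baseline.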

[12] = APR_HepG2_MitoticArrest_24hr: Apredica 24-hour HepG2 Assay for Mitotic Arrest (AID 2282910); settings: high-content imaging, actives raise or lower the signal
Summary of the method: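 HepG2, 24 hr dosing, 0.39–200 uM, 0.5% DMSO final. Formaldehyde-fixed, Triton-permeabilised, anti-phospho-histone H3 plus Hoechst. ArrayScan imaging at 20x; bidirectional fit vs DMSO baseline.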

[13] = APR_HepG2_MitoMembPot_24hr: Apredica 24-hour HepG2 Assay for Mitochondrial Membrane Potential (AID 2282911); settings: imaging, actives raise or lower the signal
Summary of the method: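 Cells are dosed for 24 hr across 0.39 to 200 uM with solvent held at 0.5% DMSO. They are then stained with 250 nM MitoTracker Red CMXRos for 30 min, fixed in 3.7% formaldehyde and imaged.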

[14] = APR_HepG2_MitoMass_24hr: Apredica 24-hour HepG2 Assay for Mitochondrial Mass (AID 2282912); settings: high-content imaging, actives raise or lower the signal
Summary of the method: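 HepG2, 24 hr dosing, 10 concentrations 0.39–200 uM in duplicate, DMSO 0.5% final. MitoTracker Red CMXRos 250 nM, 30 min pre-fix; 3.7% formaldehyde fix. Imaging-based fluorescence intensity; gain/loss fit vs DMSO baseline.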

[15] = APR_HepG2_p53Act_24hr: Apredica 24-hour HepG2 Assay for p53 Activation (AID 2282913); settings: high-content imaging, actives raise or lower the signal;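 also: p53 protein immunofluorescence averaged per cell in HepG2 with Hoechst nuclei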
Summary of the method: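 Human HepG2 liver cells; 24 hr cpd treatment, 0.39–200 uM, 0.5% DMSO final. Fixed in 3.7% formaldehyde, permeabilized with 0.5% Triton X-100, stained with anti-p53/Cy5 plus Hoechst 33342. Six images per well at 20x; gain or loss vs DMSO.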

[16] = APR_HepG2_CellCycleArrest_72hr: Apredica 72-hour HepG2 Assay for Cell Cycle Arrest (AID 2282914); settings: high-content imaging, actives raise or lower the signal
Summary of the method: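 Read-out is Hoechst-stained nuclear DNA content measured by automated fluorescence imaging (20x, six images per well), fitted in both directions relative to DMSO. Human HepG2 liver cells received 0.39–200 uM compound for 72 hr at 0.5% v/v DMSO.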

[17] = APR_HepG2_StressKinase_1hr: Apredica 1-hour HepG2 Assay for Stress Kinase (AID 2282906); settings: HepG2 stress kinase (phospho-c-Jun) imaging, actives raise or lower the signal
Summary of the method: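 High-content imaging of phospho-c-Jun immunostaining (with Hoechst nuclear identification) after a 1 h exposure of HepG2 cells to 10 concentrations from 0.39 to 200 uM, final DMSO 0.5%. Fitted bidirectionally against DMSO.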

[18] = APR_HepG2_MitoticArrest_1hr: Apredica 1-hour HepG2 Assay for Mitotic Arrest (AID 2282672); settings: high-content imaging, actives raise or lower the signal
Summary of the method: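 Ten-point concentration series (0.39 to 200 uM, duplicates, 0.5% v/v DMSO) applied to human HepG2 liver cells for 1 hr. High-content imaging of phospho-histone H3 and Hoechst-stained nuclei after fixation and permeabilization; DMSO-normalised bidirectional fit.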

[19] = APR_HepG2_MicrotubuleCSK_24hr: Apredica 24-hour HepG2 Assay for Microtubule CSK Stabilty (AID 2282909); settings: HepG2 microtubule cytoskeleton imaging, actives raise or lower the signal
Summary of the method: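 Read-out: alpha-tubulin immunofluorescence intensity by automated high-content imaging of fixed HepG2 cells after 24 h compound treatment. Ten concentrations, 0.39 to 200 uM, in duplicate; DMSO 0.5% v/v. Taxol positive control; DMSO-normalized bidirectional curve fitting.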

Measured: AC50

Cc1cc(C)nc(Nc2ccccc2)n1
active: [9] 43.7 µM | [13] 75.7 µM | [16] 61.8 µM
not listed: [17] | [18] | [19]
inactive: all other assays above

CO/N=C(/C1=NOCCO1)c1ccccc1Oc1ncnc(Oc2ccccc2Cl)c1F
active: [2] 10.5 µM | [13] 0.309 µM
not listed: [4] | [8] | [10] | [18] | [19]
inactive: all other assays above

COc1ccc(-c2ccccc2)cc1NNC(=O)OC(C)C
not listed: [8] | [17] | [18] | [19]
inactive: all other assays above

COc1cc(OC)nc(NC(=O)NS(=O)(=O)c2ncccc2OCC(F)(F)F)n1
not listed: [4] | [17]
inactive: all other assays above

N#Cc1c(Cl)cccc1Cl
not listed: [4] | [8] | [18]
inactive: all other assays above

CCN(CC)c1nc(C)cc(OP(=S)(OC)OC)n1
not listed: [4] | [8] | [18] | [19]
inactive: all other assays above

CC1(C)C(C=C(Cl)Cl)C1C(=O)OC(C#N)c1cccc(Oc2ccccc2)c1 (stereo not given)
active: [9] 35.1 µM
not listed: [8] | [18]
inactive: all other assays above

OC(c1ccc(Cl)cc1)(c1ccc(Cl)cc1)C(Cl)(Cl)Cl
active: [3] 89.3 µM | [4] 110 µM | [5] 109 µM | [6] 90.1 µM | [11] 43.1 µM | [15] 112 µM
not listed: [8] | [10] | [17] | [19]
inactive: all other assays above
